# Where “and” joins values, the source holds several entries; their conditions need not be identical. Equal entries are not always repeated. Values without a mark were called inactive. Records with an inconclusive call do not appear. Where a call stands in place of a potency, no number is given. Calls of active or inactive are those of the source. Unless noted, calls follow the shape of the dose curve; as a rule, active = well fitted curve in the direction sought with a large enough effect in the repeat runs; inconclusive = weak or mixed curves; inactive = flat fitted curve, though single readings scatter.
# Key:
# [1] = qHTS assay to test for compound auto fluorescence at 535 nm (green) in HEK293 cells (AID 720680)
# [2] = qHTS assay to test for compound auto fluorescence at 460 nm (blue) in HEK293 cell free culture (AID 720681)
# In short: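 Blue fluorescence (Ex 405/Em 460 nm, triamterene-equivalent) was read immediately after pin transfer of compound or DMSO into medium (DMEM, 10% FBS) without cells.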
# [3] = qHTS assay to test for compound auto fluorescence at 535 nm (green) in HEK293 cell free culture (AID 720682)
# In short: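 Read-out: 485/535 nm fluorescence intensity, calibrated against fluorescein. Medium only (DMEM + 10% FBS, no cells); test compound or DMSO vehicle added by pintool before plate reading.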
# [4] = qHTS assay to test for compound auto fluorescence at 590 nm (red) in HEK293 cell free culture (AID 720683)
# In short: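 Red-channel autofluorescence of compounds in culture medium (DMEM, 10% FBS), no cells, measured at 540/590 nm. Rose Bengal sodium is the reference fluorophore for equivalence.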
# [5] = qHTS assay to test for compound auto fluorescence at 590 nm (red) in HepG2 cell free culture (AID 720684)
# In short: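 Plate contents were MEM with 10% FBS plus test compound or DMSO, no cells. Fluorescence was recorded with 540 nm excitation and 590 nm emission.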
# [6] = qHTS assay to test for compound auto fluorescence at 460 nm (blue) in HepG2 cell free culture (AID 720685)
# In short: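 Compound (23 nL) or DMSO pinned into cell-free MEM with 10% FBS; blue fluorescence read at 405/460 nm excitation/emission, expressed as auto-fluorescence equivalency to triamterene.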
# [7] = qHTS assay to test for compound auto fluorescence at 535 nm (green) in HepG2 cell free culture (AID 720686)
# [8] = qHTS assay to test for compound auto fluorescence at 460 nm (blue) in HepG2 cells (AID 720687)
# In short: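 Blue-channel autofluorescence (Ex/Em 405/460 nm, triamterene-equivalent) was measured after 1 hr compound exposure at 37 C, 5% CO2. Cells were HepG2, plated overnight at 37 C in MEM plus 10% FBS.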
# [9] = molecular target: Glucocorticoid receptor (Homo sapiens) (UniProt P04150); experiment: qHTS assay to identify small molecule agonists of the glucocorticoid receptor (GR) signaling pathway (AID 720691; active = well fitted activation curve with a large enough effect in the signal ratio in the repeat runs, not every such curve was filed as active; the % refers to the signal ratio)
# Chain of Glucocorticoid receptor (Homo sapiens) (P04150 whole entry, looked up): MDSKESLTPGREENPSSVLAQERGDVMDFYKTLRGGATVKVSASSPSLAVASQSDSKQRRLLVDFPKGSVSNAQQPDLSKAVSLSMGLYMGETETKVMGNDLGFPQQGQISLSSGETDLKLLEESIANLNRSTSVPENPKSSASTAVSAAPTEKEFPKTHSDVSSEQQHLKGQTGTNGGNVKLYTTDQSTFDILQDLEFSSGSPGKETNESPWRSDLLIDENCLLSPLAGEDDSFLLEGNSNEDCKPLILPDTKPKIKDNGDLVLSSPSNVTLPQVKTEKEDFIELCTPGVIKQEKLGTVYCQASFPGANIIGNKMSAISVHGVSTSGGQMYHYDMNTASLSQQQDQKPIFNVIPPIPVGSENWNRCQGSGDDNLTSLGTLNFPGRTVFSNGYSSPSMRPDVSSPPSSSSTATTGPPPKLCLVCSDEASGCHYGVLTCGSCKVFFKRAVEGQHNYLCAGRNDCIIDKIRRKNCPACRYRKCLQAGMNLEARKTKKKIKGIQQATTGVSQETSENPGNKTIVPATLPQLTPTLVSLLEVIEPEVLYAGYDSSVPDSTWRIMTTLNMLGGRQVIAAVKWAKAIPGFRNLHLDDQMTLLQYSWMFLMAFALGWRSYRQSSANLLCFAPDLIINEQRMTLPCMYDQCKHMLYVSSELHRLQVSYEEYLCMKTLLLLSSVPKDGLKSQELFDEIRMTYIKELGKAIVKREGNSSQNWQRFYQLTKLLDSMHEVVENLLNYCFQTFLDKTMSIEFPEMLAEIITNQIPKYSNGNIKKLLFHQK
# In short: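 Fluorescence intensity from LiveBLAzer B/G FRET substrate (2 h, room temperature) reports beta-lactamase expression driven by the glucocorticoid response element in GR-bla HeLa cells after 18 h compound exposure at 37 C.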
# [10] = molecular target: Glucocorticoid receptor (Homo sapiens) (UniProt P04150); experiment: qHTS assay to identify small molecule antagonists of the glucocorticoid receptor (GR) signaling pathway (AID 720692; active = well fitted inhibition curve with a large enough effect in the signal ratio in the repeat runs, not every such curve was filed as active; the % refers to the signal ratio; also: potency is read from the fitted curve at half-maximal effect)
# In short: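 HeLa GR-bla cells; cmpd + dex 5 nM final, 18 h 37 C; LiveBLAzer B/G FRET substrate 2 h RT; fluorescence intensity read. Antagonist mode, qHTS.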
SMILES,outcome [1],outcome [2],outcome [3],outcome [4],outcome [5],outcome [6],outcome [7],outcome [8],Potency [9],Potency [10]
CCn1nc(C(=O)O)c(=O)c2cc3c(cc21)OCO3,inactive,inactive,inactive,inactive,inactive,inactive,inactive,inactive,inactive,inactive
CC(=O)Nc1c(I)cc(I)c(C(=O)O)c1I,inactive,inactive,inactive,inactive,inactive,,inactive,inactive,inactive,inactive
CN(C)CCCN1c2ccccc2CCc2ccc(Cl)cc21,inactive,inactive,inactive,inactive,inactive,,inactive,inactive,inactive,
N=C(N)c1ccccc1,inactive,inactive,inactive,inactive,inactive,,inactive,,,
COc1ccc(CCN(C)CCCC(C#N)(c2cc(OC)c(OC)c(OC)c2)C(C)C)cc1OC (stereo unspecified),inactive,inactive,inactive,inactive,inactive,inactive,inactive,inactive,inactive,inactive
O=C(O)CN(CCOCCOCCN(CC(=O)O)CC(=O)O)CC(=O)O,inactive,inactive,inactive,inactive,inactive,inactive,inactive,inactive,inactive,inactive
C=CCS(=O)(=O)O,inactive,inactive,inactive,inactive,inactive,,inactive,inactive,inactive,
CC/C=C\CC/C=C/CO,inactive,inactive,inactive,inactive,inactive,,inactive,inactive,inactive,inactive
CC(C)(C)c1ccc(O)c(O)c1,inactive,inactive,inactive,inactive,inactive,,inactive,inactive,inactive,50.9 µM (active)
C[C@H]1C[C@@H](O)CC(C)(C)C1,inactive,inactive,inactive,inactive,inactive,inactive,inactive,inactive,inactive,inactive
Cc1cc2c(cc1S(N)(=O)=O)S(=O)(=O)CCC2,inactive,inactive,inactive,inactive,inactive,inactive,inactive,inactive,inactive,inactive
CC(=O)Nc1ccc(S(N)(=O)=O)cc1,inactive,inactive,inactive,inactive,inactive,,inactive,inactive,inactive,inactive
FC(F)OC(Cl)C(F)(F)F (stereo unspecified),inactive,inactive,inactive,inactive,inactive,inactive,inactive,inactive,inactive,inactive
C=C(C)CS(=O)(=O)O,inactive,inactive,inactive,inactive,inactive,,inactive,inactive,inactive,inactive
CC1=CC(C)C(C=O)CC1 (stereo unspecified),inactive,inactive,inactive,inactive,inactive,inactive,inactive,inactive,inactive,inactive
N[C@H]1CN(c2c(F)cc3c(=O)c(C(=O)O)cn(C4C[C@H]4F)c3c2Cl)CC12CC2 (stereo partly specified),inactive,inactive,inactive,inactive,inactive,inactive,inactive,inactive,inactive,inactive
CCc1ccc(O)c(OC)c1,inactive,inactive,inactive,inactive,inactive,,inactive,inactive,inactive,inactive
COC(=O)C1=C(C)NC(C)=C(C(=O)OC)C1c1ccccc1[N+](=O)[O-],inactive,inactive,inactive,inactive,inactive,inactive,inactive,inactive,inactive,10.7 µM (active) and 27.6 µM (active)
CC/C=C\CCOC(C)=O,inactive,inactive,inactive,inactive,inactive,inactive,inactive,inactive,inactive,inactive
Cc1[nH]c(=O)c(C#N)cc1-c1ccc2nccn2c1,inactive,inactive,inactive,inactive,inactive,,inactive,inactive,inactive,inactive
CCC(=O)OC(C)c1ccccc1 (stereo unspecified),inactive,inactive,inactive,inactive,inactive,,inactive,inactive,inactive,
CC(C)=CCCC(C)CC(=O)O (stereo unspecified),inactive,inactive,inactive,inactive,inactive,,inactive,inactive,inactive,
Cc1c(NC(C)C)c(=O)n(-c2ccccc2)n1C,inactive,inactive,inactive,inactive,inactive,inactive,inactive,inactive,inactive,inactive
CC(C)NCC(O)c1ccc(NS(C)(=O)=O)cc1 (stereo unspecified),inactive,inactive,inactive,inactive,inactive,inactive,inactive,inactive,inactive,inactive
COC(C)(C)CCCC(C)CC=O (stereo unspecified),inactive,inactive,inactive,inactive,inactive,inactive,inactive,inactive,inactive,inactive
COC(=O)NN,inactive,inactive,inactive,inactive,inactive,inactive,inactive,inactive,inactive,inactive

# Source: PubChem BioAssay (Tox21)
